Measured values: PubChem BioAssay
The source made the active and inactive calls.

What was measured:
[1] = E. coli DRC41 culture turbidity changes, primary screen, E. coli filamentation inducer project, strain DRC41, OD650, 48 h (AID 1152);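 note: E. coli MC1000 strain DRC41 lacking acrAB efflux pump and sulA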; conditions: E. coli DRC41 (acrAB sulA), higher = more signal, called active from +8 up or from −8 down
[2] = small-molecule binders of probe aLefty1, primary screen, biochemical, small-molecule microarray, 635/667 nm fluorescence (AID 1153); conditions: higher = more signal;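 note: score merges spot fluorescence with signal-to-noise ratio from the scanned slide images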
[3] = PSAC antagonists in infected red cells, primary screen, cell-based, P. falciparum Indochina, OD700, 1 h (AID 1154); conditions: P. falciparum Indochina infected RBC osmotic lysis, higher = more signal, called active from +8 up or from −8 down
[4] = PSAC antagonists in infected red cells, primary screen, cell-based, P. falciparum Indochina, OD700, 2 h (AID 1155);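 note: lysis reports solute entry through the parasite surface anion channel PSAC; channel blockers reduce lysis of infected cells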; conditions: P. falciparum Indochina infected erythrocytes, osmotic lysis OD700; higher = more signal, called active from +8 up or from −8 down
[5] = osmotic lysis modulators in infected erythrocytes, primary screen, PSAC antagonist project, cell-based, P. falciparum Indochina, OD700, 3 h (AID 1156); conditions: higher = more signal, called active from +8 up or from −8 down
[6] = PSAC antagonists in infected red cells, primary screen, cell-based, P. falciparum Indochina, OD700, 18 h (AID 1157); conditions: P. falciparum Indochina infected erythrocytes, osmotic lysis OD700, 18 h; higher = more signal, called active from +8 up or from −8 down
[7] = modulators of S6 phosphorylation in cells, primary screen, cell-based, A549, cytoblot, luminescence, serum-stimulated (AID 1158); conditions: A549 phospho-S6 cytoblot, 5 h, higher = more signal;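 note: serum-stimulated A549 lung adenocarcinoma cells; signal is phosphorylated S6 detected by cytoblot immunostaining with HRP secondary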
[8] = biological target: NADPH oxidase 2 (Homo sapiens) (UniProt P04839); test: NOX2-dependent H2O2 signal modulators, primary screen, NOX inhibitor project, cell-based, HEK293-NOX2, PMA-stimulated, Amplex Red fluorescence (AID 1159); conditions: 45 min, higher = more signal, called active from +8 up or from −8 down; note: test concentration not given here
[9] = biological target: NADPH oxidase 4 (Homo sapiens) (UniProt Q9NPH5); test: NOX4-dependent H2O2 signal modulators, primary screen, NOX inhibitor project, cell-based, HEK293-NOX4, tetracycline-induced, Amplex Red fluorescence (AID 1160); conditions: 45 min, higher = more signal, called active from +8 up or from −8 down
[10] = biological target: NADPH oxidase 5 (Homo sapiens) (UniProt Q96PH1); test: NOX5-dependent H2O2 signal modulators, primary screen, NOX inhibitor project, cell-based, HEK293-NOX5, Amplex Red fluorescence (AID 1161); conditions: HEK293-NOX5, ionomycin, 45 min, higher = more signal
[11] = A549 cell viability effects, profiling panel, calcein-AM fluorescence, 48 h, basal (AID 1162); conditions: higher = more signal; note: test concentration not given here
[12] = adipocyte viability effects, profiling panel, cell-based, 3T3-L1 adipocytes, calcein-AM fluorescence, 48 h, basal (AID 1163); conditions: 3T3-L1 adipocytes viability, higher = more signal; note: test concentration not given here
[13] = HepG2 cell viability effects, profiling panel, calcein-AM fluorescence, 48 h, basal (AID 1164); conditions: higher = more signal; note: test concentration not given here
[14] = MM1S cell viability effects, profiling panel, calcein-AM fluorescence, 48 h, basal (AID 1165); conditions: higher = more signal;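 note: viability of MM1S multiple myeloma cells under basal unstimulated conditions; test concentration not given here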
[15] = basal RPMI8226 viability, no added stimulus, profiling panel, cell-based, calcein-AM fluorescence, 48 h, PK04 Diversity Set (AID 1166); conditions: RPMI8226 myeloma viability, higher = more signal;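 note: cells grown under basal conditions without added stimulus; test concentration not given here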
[16] = basal HepG2 mitochondrial membrane potential changes, profiling panel, cell-based, JC-1 fluorescence, 24 h, 100 nL compound (AID 1167); conditions: higher = more signal; note: test concentration not given here
[17] = basal 3T3-L1 adipocyte mitochondrial potential changes, profiling panel, cell-based, JC-1 fluorescence, 3T3-L1 adipocytes, 24 h, 100 nL compound (AID 1168); conditions: JC-1 mitochondrial fluorescence, higher = more signal, called active from +8 up or from −8 down; note: test concentration not given here
[18] = basal RPMI8226 mitochondrial membrane potential changes, profiling panel, cell-based, JC-1 fluorescence, 24 h, 100 nL compound (AID 1169); conditions: RPMI8226 myeloma, JC-1 mitochondrial potential fluorescence, higher = more signal; note: test concentration not given here
[19] = basal MM1S mitochondrial membrane potential changes, profiling panel, cell-based, JC-1 fluorescence, 24 h, 100 nL compound (AID 1170); conditions: higher = more signal; note: test concentration not given here
[20] = A549 lung cancer cell viability effects, profiling panel, resazurin fluorescence, 24 h, PK04 Diversity Set (AID 1171); conditions: higher = more signal, called active from +8 up or from −8 down; note: test concentration not given here

NADPH oxidase 2 (Homo sapiens), sequence (P04839 whole entry, looked up): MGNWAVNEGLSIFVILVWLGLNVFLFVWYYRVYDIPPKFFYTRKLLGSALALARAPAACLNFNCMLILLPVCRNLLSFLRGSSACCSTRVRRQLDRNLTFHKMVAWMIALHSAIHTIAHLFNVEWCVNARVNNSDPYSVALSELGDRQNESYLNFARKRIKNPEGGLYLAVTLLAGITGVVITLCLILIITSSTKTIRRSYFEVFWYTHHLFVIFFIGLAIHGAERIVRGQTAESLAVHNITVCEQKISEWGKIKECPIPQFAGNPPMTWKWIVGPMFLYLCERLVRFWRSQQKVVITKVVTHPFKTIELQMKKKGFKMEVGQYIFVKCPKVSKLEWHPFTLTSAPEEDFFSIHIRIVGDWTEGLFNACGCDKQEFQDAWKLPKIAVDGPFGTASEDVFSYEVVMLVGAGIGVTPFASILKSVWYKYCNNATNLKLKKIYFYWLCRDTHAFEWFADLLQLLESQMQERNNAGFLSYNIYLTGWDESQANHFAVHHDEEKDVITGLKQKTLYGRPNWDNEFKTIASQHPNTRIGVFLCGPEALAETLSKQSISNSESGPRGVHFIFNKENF
NADPH oxidase 4 (Homo sapiens), sequence (Q9NPH5 whole entry, looked up): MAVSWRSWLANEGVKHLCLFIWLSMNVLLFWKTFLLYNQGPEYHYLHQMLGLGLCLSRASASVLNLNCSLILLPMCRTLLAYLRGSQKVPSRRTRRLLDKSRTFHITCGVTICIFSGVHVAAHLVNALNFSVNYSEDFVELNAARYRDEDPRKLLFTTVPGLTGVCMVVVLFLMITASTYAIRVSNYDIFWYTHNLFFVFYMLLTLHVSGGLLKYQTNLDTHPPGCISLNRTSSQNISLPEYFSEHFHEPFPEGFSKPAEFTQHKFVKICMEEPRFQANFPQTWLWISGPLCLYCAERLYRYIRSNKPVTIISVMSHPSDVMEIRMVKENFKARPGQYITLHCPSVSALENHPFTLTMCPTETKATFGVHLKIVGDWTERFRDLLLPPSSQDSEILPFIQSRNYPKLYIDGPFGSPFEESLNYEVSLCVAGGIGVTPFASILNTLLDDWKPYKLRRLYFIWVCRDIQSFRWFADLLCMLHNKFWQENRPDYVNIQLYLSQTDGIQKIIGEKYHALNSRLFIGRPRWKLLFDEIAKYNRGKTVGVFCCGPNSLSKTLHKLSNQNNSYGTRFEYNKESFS
NADPH oxidase 5 (Homo sapiens), sequence (Q96PH1 whole entry, looked up): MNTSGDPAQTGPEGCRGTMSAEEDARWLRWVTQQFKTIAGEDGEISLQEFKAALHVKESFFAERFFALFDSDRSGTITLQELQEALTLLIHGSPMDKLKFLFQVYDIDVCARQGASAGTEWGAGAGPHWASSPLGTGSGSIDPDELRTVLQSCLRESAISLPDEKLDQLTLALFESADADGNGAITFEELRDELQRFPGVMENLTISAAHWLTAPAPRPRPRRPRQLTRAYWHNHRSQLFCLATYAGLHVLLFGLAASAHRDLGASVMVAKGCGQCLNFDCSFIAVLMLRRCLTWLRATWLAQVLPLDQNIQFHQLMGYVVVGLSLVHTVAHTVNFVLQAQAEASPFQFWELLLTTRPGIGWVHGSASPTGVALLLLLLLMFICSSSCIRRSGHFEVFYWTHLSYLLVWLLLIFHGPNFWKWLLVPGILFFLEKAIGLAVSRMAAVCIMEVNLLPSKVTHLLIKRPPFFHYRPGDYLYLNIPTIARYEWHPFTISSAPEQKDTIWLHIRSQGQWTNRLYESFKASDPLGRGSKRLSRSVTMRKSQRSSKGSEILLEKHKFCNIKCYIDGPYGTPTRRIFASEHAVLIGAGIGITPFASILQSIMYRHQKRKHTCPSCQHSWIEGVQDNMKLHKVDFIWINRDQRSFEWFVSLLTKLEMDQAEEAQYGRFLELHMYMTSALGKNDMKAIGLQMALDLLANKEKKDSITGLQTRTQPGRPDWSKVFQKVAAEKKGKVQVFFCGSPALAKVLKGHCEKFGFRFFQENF

Compound | z-score [1] | composite z-score [2] | z-score [3] | z-score [4] | z-score [5] | z-score [6] | z-score [7] | z-score [8] | z-score [9] | z-score [10] | z-score [11] | z-score [12] | z-score [13] | z-score [14] | z-score [15] | z-score [16] | z-score [17] | z-score [18] | z-score [19] | z-score [20]
CCOC(=O)C[C@H]1[C@H](OC(=O)Cc2ccc3c(c2)OCO3)[C@@H](NC(=O)c2ccccc2)c2cc(OCCCO)ccc2N1C(=O)Cc1ccc(OC)cc1 | 1.57 (inactive) | -0.31 | 9.58 (active) | 0.828 (inactive) | -0.288 (inactive) | -0.129 (inactive) | 2.91 | -0.986 (inactive) | 0.205 (inactive) | -1.1 | 3.09 | 1.19 | 1.01 | 0.856 | 0.434 | 1.53 | -0.947 (inactive) | 0.133 | -0.851 | 0.0119 (inactive)
CN1C(=O)C2C(C1=O)C1C=C(c3ccc(CO)cc3)C2C(c2cccs2)N1C (stereo not given) | 0.894 (inactive) | 0.186 | 3.57 (inactive) | 1.29 (inactive) | 1.43 (inactive) | 0.699 (inactive) | -0.105 | 0.158 (inactive) | -1.96 (inactive) | -0.45 | -0.0148 | 0.338 | 0.186 | -0.88 | -0.996 | 0.398 | -0.42 (inactive) | -0.492 | 0.172 | -0.173 (inactive)
COC(=O)[C@@]1(CCS(=O)(=O)c2ccccc2)N=C(c2ccc(OCCCO)cc2)O[C@H]1c1ccccc1N=[N+]=[N-] | -0.527 (inactive) | -0.0559 | 26.9 (active) | 22.3 (active) | 1.09 (inactive) | 3.42 (inactive) | 0.819 | -1.31 (inactive) | 1.02 (inactive) | -1.59 | -1.66 | 0.81 | -0.474 | -0.746 | 0.206 | 0.335 | -0.852 (inactive) | -0.687 | -0.426 | -2.02 (inactive)
CN1C=C(C(=O)OCCS(C)(=O)=O)C(C(=O)OCCS(C)(=O)=O)=CC(CCCO)=CC1c1ccc(CN2CCCC2)cc1 (stereo not given) | 0.0837 (inactive) | 0.546 | 1.39 (inactive) | -0.162 (inactive) | -0.203 (inactive) | 0.0374 (inactive) | -0.0029 | 0.526 (inactive) | 0.0702 (inactive) | -1.65 | 1.46 | -2.48 | 1.81 | 0.101 | -0.268 | 1.82 | -0.469 (inactive) | 1.33 | -0.394 | 0.0251 (inactive)
CN(C)CCCC[C@@H]1NC(=O)[C@H]2C[C@@H](C(=O)NCc3ccc(F)cc3)[C@@H](c3ccc(O)cc3)N2C1=O | 0.104 (inactive) | 0.364 | 1.2 (inactive) | -0.0251 (inactive) | -6.5 (inactive) | 0.153 (inactive) | -0.449 | 0.0836 (inactive) | 0.799 (inactive) | 0.195 | 0.334 | 0.0359 | -0.372 | -0.0511 | -0.23 | 1.28 | -0.365 (inactive) | -0.152 | 0.195 | 0.377 (inactive)
CCCC[C@H]1OB(O)C[C@H]2C1=C(C)C[C@H]1C(=O)C=CC(=O)[C@H]12 | -0.202 (inactive) | -0.06 | 1.7 (inactive) | 0.183 (inactive) | 0.816 (inactive) | 0.182 (inactive) | -0.0244 | -1.12 (inactive) | -1.25 (inactive) | -1.18 | -0.252 | -1.14 | -0.799 | -3.35 | -3.16 | -3.39 | -1.24 (inactive) | -0.937 | -2.13 | -0.443 (inactive)
C=C(CCCC)C(=O)CC[C@H](OC(C)=O)c1ccccc1OCCO | 0.0371 (inactive) | 0.149 | 5.66 (inactive) | -0.686 (inactive) | 2.15 (inactive) | -1.83 (inactive) | 1.68 | -1.56 (inactive) | -0.397 (inactive) | -2.19 | -0.655 | 1.66 | -0.713 | -3.29 | -2.91 | 0.103 | 0.98 (inactive) | -0.706 | 0.346 | -1.24 (inactive)
CN(C)CCCC[C@@H]1NC(=O)[C@@H]2C[C@H](C(=O)NCc3ccc(F)cc3)[C@H](c3ccc(O)cc3)N2C1=O | -0.876 (inactive) | -0.0501 | 1.98 (inactive) | 0.947 (inactive) | -1.62 (inactive) | 0.35 (inactive) | 0.359 | 0.391 (inactive) | -0.25 (inactive) | 0.714 | -0.467 | -0.904 | 0.263 | 0.135 | -0.0865 | 0.393 | -0.0839 (inactive) | -0.963 | -0.187 | -0.454 (inactive)
COC(=O)C1=CC(CCCO)=CC(c2ccc(CN3CCCC3)cc2)N(Cc2sc3ccccc3c2Cl)C=C1C(=O)OC (stereo not given) | 1.68 (inactive) | 1.17 | 3.27 (inactive) | -0.28 (inactive) | -0.235 (inactive) | -1.02 (inactive) | 1.6 | 0.613 (inactive) | 0.311 (inactive) | 0.116 | 1.38 | 0.0739 | 1.72 | 0.217 | 0.662 | 4.71 | 0.531 (inactive) | 0.393 | 2.3 | -0.142 (inactive)
